# Assay outcomes deposited in PubChem BioAssay by National Center for Advancing Translational Sciences (NCATS).
# VDR inh: blocks the human vitamin D receptor | AID 504847 | Potency, µM, actives largely listed as inhibitors | VDR-SRC2-3 peptide fluorescence polarization, 2 h | P11473 | hit rate 0.93% among 400,000
#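 Fluorescence polarization assay of small-molecule disruption of VDR binding to coregulator peptide SRC2-3. Compounds and controls pin-transferred, then read after 2 h incubation at ambient room temperature.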
# JMJD2A Tudor: blocks the human JMJD2A Tudor domain | O75164 | AlphaScreen JMJD2A-Tudor / H3K4me3 peptide binding | Potency, µM (series often up to 114 µM), most hits filed as inhibitors | hit rate 4.4% among 390,000; also: nearly all actives have a fitted effect of over 50% in size
# L3MBTL1 block: blocks human L3MBTL1. Q9Y468. AlphaScreen L3MBTL1–H3K9me1 peptide binding. Potency, µM (doses to about 57.1 µM), actives largely listed as inhibitors. hit rate 0.66% among 230,000; also: nearly all actives have a fitted effect of over 60% in size
#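 Displacement of a biotinylated histone H3(1-15) peptide monomethylated at Lys9 (75 nM) from L3MBTL1 (50 nM) was measured by AlphaScreen after a 30 min room-temperature compound incubation; cefsulodin titration served as intraplate control.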
# BAZ2B block: BAZ2B (human) inhibition; Q9UIF8; AlphaScreen BAZ2B-H3K14Ac peptide displacement; Potency, µM (doses to about 114 µM), most hits filed as inhibitors; hit rate 4.4% among 360,000; AID 504333; also: nearly all actives have a fitted effect of over 60% in size
# Target sequence (Q9UIF8 whole entry, looked up): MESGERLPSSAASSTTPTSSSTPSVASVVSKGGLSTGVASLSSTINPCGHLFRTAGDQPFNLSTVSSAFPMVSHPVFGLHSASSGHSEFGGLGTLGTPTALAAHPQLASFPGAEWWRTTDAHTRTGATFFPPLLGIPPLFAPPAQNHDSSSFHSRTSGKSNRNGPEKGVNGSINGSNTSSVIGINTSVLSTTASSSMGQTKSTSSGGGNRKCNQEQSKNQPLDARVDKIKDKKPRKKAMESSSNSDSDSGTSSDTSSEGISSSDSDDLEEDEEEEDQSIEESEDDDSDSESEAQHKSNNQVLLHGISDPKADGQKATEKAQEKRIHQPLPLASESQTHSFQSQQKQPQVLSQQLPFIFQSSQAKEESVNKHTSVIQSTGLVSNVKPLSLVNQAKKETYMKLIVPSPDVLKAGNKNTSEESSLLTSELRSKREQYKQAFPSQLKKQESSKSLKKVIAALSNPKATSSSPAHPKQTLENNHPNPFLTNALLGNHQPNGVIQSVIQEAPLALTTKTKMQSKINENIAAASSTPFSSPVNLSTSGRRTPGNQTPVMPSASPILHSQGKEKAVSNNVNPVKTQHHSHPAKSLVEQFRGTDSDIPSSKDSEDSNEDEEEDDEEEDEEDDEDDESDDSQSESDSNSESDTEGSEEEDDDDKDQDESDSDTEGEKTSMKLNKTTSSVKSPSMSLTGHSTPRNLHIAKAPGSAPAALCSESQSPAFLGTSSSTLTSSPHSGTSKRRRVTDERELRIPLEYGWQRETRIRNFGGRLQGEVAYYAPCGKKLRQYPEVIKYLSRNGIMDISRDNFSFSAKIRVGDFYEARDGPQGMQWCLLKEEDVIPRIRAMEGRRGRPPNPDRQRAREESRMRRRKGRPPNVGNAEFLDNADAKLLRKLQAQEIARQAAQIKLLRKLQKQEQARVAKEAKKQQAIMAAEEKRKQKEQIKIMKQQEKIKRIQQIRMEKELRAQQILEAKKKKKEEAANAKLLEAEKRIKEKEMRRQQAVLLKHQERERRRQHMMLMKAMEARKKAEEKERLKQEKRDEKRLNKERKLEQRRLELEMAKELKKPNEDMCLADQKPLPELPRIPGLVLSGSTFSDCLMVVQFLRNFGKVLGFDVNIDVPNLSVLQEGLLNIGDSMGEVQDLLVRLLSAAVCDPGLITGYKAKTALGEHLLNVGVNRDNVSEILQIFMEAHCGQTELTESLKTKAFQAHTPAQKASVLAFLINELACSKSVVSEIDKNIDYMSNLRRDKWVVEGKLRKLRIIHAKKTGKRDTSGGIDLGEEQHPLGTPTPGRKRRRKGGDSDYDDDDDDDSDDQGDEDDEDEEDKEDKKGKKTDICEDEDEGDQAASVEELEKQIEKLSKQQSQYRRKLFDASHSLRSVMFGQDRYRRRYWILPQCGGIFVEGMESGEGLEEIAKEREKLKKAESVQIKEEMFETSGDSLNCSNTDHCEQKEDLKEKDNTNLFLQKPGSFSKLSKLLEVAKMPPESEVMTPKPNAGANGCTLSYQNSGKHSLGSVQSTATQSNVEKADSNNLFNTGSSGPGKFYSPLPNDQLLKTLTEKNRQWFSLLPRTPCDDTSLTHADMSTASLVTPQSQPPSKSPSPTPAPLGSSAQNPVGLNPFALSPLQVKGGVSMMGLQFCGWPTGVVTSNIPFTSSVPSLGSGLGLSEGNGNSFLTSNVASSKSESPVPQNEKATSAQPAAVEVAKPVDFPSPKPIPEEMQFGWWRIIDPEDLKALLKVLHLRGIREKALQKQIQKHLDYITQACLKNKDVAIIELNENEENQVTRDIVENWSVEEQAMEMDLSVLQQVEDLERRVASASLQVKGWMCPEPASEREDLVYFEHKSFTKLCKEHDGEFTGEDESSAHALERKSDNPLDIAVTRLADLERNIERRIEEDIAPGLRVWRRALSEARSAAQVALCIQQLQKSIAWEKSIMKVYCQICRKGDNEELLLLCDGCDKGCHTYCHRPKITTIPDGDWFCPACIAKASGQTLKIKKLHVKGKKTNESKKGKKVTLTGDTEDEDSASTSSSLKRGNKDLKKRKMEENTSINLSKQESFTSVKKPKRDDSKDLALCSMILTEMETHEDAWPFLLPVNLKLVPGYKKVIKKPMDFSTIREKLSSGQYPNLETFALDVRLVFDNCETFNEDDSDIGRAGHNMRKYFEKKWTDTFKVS
#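 BAZ2B (50 nM) with biotin-H3(5-23)K14Ac peptide (50 nM) in PBS pH 7.4, 0.01% Tween-20, preformed 30 min, then compound 30 min at room temperature; top concentration 110uM. AlphaScreen streptavidin donor/nickel chelate acceptor beads (10 ug/mL final), 20 min dark, signal read.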
# PLK1 PBD inh: inhibitors of human PLK1 polo-box domain binding. P53350. Plk1 PBD binding of FITC phosphopeptide, fluorescence polarization. Potency, µM, actives largely listed as inhibitors. hit rate 2.8% among 360,000. AID 720504; also: series mostly up to about 57 µM; nearly all actives have a fitted effect of over 65% in size
# HP1b binding inh: HP1-beta chromodomain-methylated histone interaction inhibition. AID 540317. hit rate 0.56% among 390,000. AlphaScreen HP1-beta / biotin-H3K9me3 peptide binding. Potency, µM (top dose mostly 114 µM), actives largely listed as inhibitors. P83916; also: nearly all actives have a fitted effect of over 70% in size
#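 AlphaScreen: HP1-beta (50 nM) preformed 30 min with biotin-H3(1-18)K9me3 peptide (50 nM) in PBS pH 7.4, 0.01% Tween-20. Compound added for 30 min at RT, then streptavidin donor/nickel chelate acceptor beads (10 ug/mL) for 30 min.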
# A number is an active result; – = inactive; ? = inconclusive; · = no result given; ! = a repeat was not active; [ ] = remark or other dose. In the library only some 6.9% were active in any assay of this set; here they are far more common. Calls follow the shape of the dose curve; as a rule, active = well fitted curve in the direction sought with a large enough effect; inconclusive = small, poorly fitted or top-dose-only effect, or another doubt; inactive = no such curve, though single readings can be large; an effect the other way counts as inactive or inconclusive.
SMILES,VDR inh,JMJD2A Tudor,L3MBTL1 block,BAZ2B block,PLK1 PBD inh,HP1b binding inh
O=c1[nH]cnc(O)c1C1C=CC=CC=C1,39.8µM,–,·,·,–,–
Cc1cc(C)n(Cc2ccc(C(=O)O)cc2)n1,–,–,·,–,–,–
Cc1ccc(S(=O)(=O)N2CCCC2C(=O)OCc2ccco2)cc1 (stereo not drawn),–,56µM,·,50µM,–,–
COc1cc2c(cc1OC)CN(C(=O)CSc1ccccc1C)CC2,–,–,–,·,27µM,–
COC(=O)C1(C(=O)OC)C(C(=O)c2ccccc2)C1c1ccccc1 (stereo not drawn),–,–,·,·,–,–
COc1ccc(NC(=O)c2cnc[nH]2)cc1,–,–,·,–,·,–
CCCCOc1ccc(C2C(=O)N(C3CCCCC3)CC(=O)N2C2CCCCC2)cc1 (stereo not drawn),–,–,·,–,·,–
COc1ccc(/C=N/NC(=O)CCn2cnc(-c3ccccc3)c2-c2ccccc2)cc1,–,20µM,–,25µM,–,?
COc1ccc(/C=C2/C(=O)N(c3cccc(F)c3)N=C2C)c(OC)c1,–,–,–[2.29 µM],?,?,–
CC(=O)Nc1nc(C)c(-c2csc(Nc3ccc(O)cc3)n2)s1,89µM,50µM,–,50µM,–,?
CCOc1ccc(-c2nonc2NC(=O)c2oc3cc(Br)ccc3c2C)cc1,–,39.8µM,·,–,·,–
CCOC(=O)c1cccc(NC(=O)CCc2c(C)nn(-c3ccc(N4CCOCC4)nn3)c2C)c1,–,–,·,–,·,–
Cn1c(CNC(=O)CCNC(=O)c2cccc(Cl)c2)cc(=O)n(C)c1=O,–,–,·,–,–,–
CCn1c(SCc2ccc(C#N)cc2)nnc1-c1cccc(Cl)c1,–,–,–,–,–,–
Cc1cc2c(s1)c1cnn(Cc3c(F)cc(F)cc3F)c(=O)c1n2C,·,–,·,·,·,·
COc1cc(/C=C2\SC(=O)N(CCN)C2=O)ccc1OS(=O)(=O)c1cc(C)ccc1C,–,28µM,·,?,–,?
Cc1ccc(N=Nc2ccc3ccccc3c2O)cc1,–,3.16µM,?,1.12µM,?,?
S=C(NN=C(c1ccccc1)c1ccccn1)N(Cc1ccccn1)Cc1ccccn1,–,13µM,·,·,?,?
CC(=O)N1c2ccc(S(=O)(=O)NCCC(=O)Nc3ccc(Br)c(C)c3)cc2CC1C (stereo not drawn),–,–,·,–,·,–
CC(=O)NC(C)(c1ccccc1)c1nc(-c2cncnc2)cs1 (stereo not drawn),·,·,·,·,–,·
O=C(/C=C/c1ccccc1)OCCCCN=C1NS(=O)(=O)c2ccccc21,–,28.2µM,–,–,26.7µM,–
CCCNC(=O)C1(C)CCCN(C(=O)c2cccc(C(F)(F)F)c2)C1 (stereo not drawn),·,·,·,·,–,·
CN1CCN(C(=S)c2ccc(-c3cccc([N+](=O)[O-])c3)o2)CC1,?,50.1µM,–,?,–,–
Cc1ccccc1CNC(=O)c1ccc2c(c1)c(C)c(C)n2C,–,?,·,40µM,·,–
Cc1ccc(C(=O)/C=C/c2cn(CC(O)CN3CCCCCC3)c3ccccc23)cc1 (stereo not drawn),–,50µM,·,?,·,–
SMILES,VDR inh,JMJD2A Tudor,L3MBTL1 block,BAZ2B block,PLK1 PBD inh,HP1b binding inh
CC(/C=C1\SC(=S)N(CCCC(=O)Nc2ccc(C(=O)O)c(O)c2)C1=O)=C\c1ccccc1,?,40µM,40µM,?,27µM,?
O=C(CSc1nc(=O)n2ccccc2n1)N1CCN(c2ccccc2)CC1,–,–,–,?,–,–
O=C(Nc1cc(S(=O)(=O)Nc2ccc(Cl)cc2)ccc1N1CCCCC1)c1ccc(F)cc1Cl,–,–,–,–,9.5µM,?
COc1ccccc1NC(=O)Cn1c(O)c(N=NC(=O)c2ccccc2O)c2ccccc21,–,–,–,56µM,–,–
COC(=O)c1sc(N2C(=O)C(O)=C(C(=O)c3ccc(C)o3)C2c2ccc([N+](=O)[O-])cc2)nc1C (stereo not drawn),?,?,·,–,?,–
Cn1[nH]c2c(c1=O)[C@H](c1ccc(F)cc1)O[C@H](CCc1ccccc1)C2,·,·,·,·,19µM,·
CCc1cc2c(=O)c(-c3nc4ccccc4n3C)coc2c(CN2CCCCC2C)c1O (stereo not drawn),–,–,·,45µM,–,–
CCOC(=O)C1(CCC(=O)OCc2ccccc2)CCCCC1=O (stereo not drawn),–,–,·,·,–,–
COc1ccc(Cc2nnc(N/N=C/c3ccc(Br)cc3)[nH]c2=O)cc1OC,–,–,–,?,–,–
COc1ccc(Nc2nc(N)nc(CN3CCOCC3)n2)cc1,–,50µM,–,79µM,?,–
CC(C)N1CCN(C(=O)c2ccc([N+](=O)[O-])cc2)CC1,–,79µM,·,·,–,?
COc1ccc(CNC2CCCCC2C)c(OC)c1 (stereo not drawn),–,2µM,–,56µM,–,?
COc1ccc(CNCCNC(=O)c2cccs2)c(OC)c1OC,–,22µM,–,56µM,–,–
CSc1nnc(N(CCC#N)CCC#N)s1,–,–,–,–,–,–
CC(C)C(=O)NNS(=O)(=O)c1ccccc1,–,–,·,–,–,–
COc1ccccc1OCC(=O)Nc1cc(S(=O)(=O)N2CCOCC2)ccc1N1CCCCC1,–,–,–,·,24µM,–
COc1ccc(C(=O)c2sc(Nc3ccccc3)nc2N)cc1OC,–,?,·,–,–,–
O=C(Nc1ccccc1Cl)Nc1cccnc1Cl,–,–,·,–,–,–
CCOc1cc(C(=O)NCCc2csc3nc(-c4ccccc4F)nn23)cc(OCC)c1OCC,–,–,·,–,·,–
O=S(=O)(c1ccc2c(c1)OCCO2)C1CCN(S(=O)(=O)c2c(F)cccc2F)CC1,·,–,·,·,·,·
CC1Cc2cc(/C(O)=C3/C(=O)C(=O)N(CCCn4ccnc4)C3c3cccnc3)ccc2O1 (stereo not drawn),–,14µM,–,?,–,–
COc1ccc(OCC(=O)Nc2cc(-c3nc4ccccc4o3)ccc2Cl)cc1,–,–,·,–,·,–
CC(C)(C)C1CCC(=NNC(=O)C(=O)NCc2cccnc2)CC1 (stereo not drawn),–,–,–,?,–,–
CCOc1c(O)ccc(/C=C2\SC(=S)NC2=O)c1[N+](=O)[O-],?,?,?,39.8µM,29.9µM,?
COc1cc(NS(=O)(=O)c2ccc3c(c2)CC(=O)N3)cc(OC)c1OC,–,–,·,·,·,–
SMILES,VDR inh,JMJD2A Tudor,L3MBTL1 block,BAZ2B block,PLK1 PBD inh,HP1b binding inh
Cc1cccc(-n2c(=S)[nH]c3sc4c(c3c2=O)CCc2ccccc2-4)c1,?,?,·,?,3µM,7.1µM
N#Cc1ccccc1-c1ccc2ncnc(NCCN3CCOCC3)c2c1,–,·,·,·,·,·
COc1ccc(-c2noc(CSc3nnc(-c4ccc(Cl)cc4)n3C)n2)cc1OC,–,–,·,–,·,–
CCCC(=O)N1CCN(c2ccc(NC(=S)NC(=O)c3cccc(C)c3)cc2)CC1,–,?,–,?,–,?
O=[N+]([O-])c1cc(CN2CCCCCC2)ccc1O,–,–,–,–,–,–
O=c1oc2cc(O)ccc2cc1S(=O)(=O)c1ccccc1,–,–,·,–,–,–
O=C1CC2(CCCCC2)CC(=O)N1CCc1ccccc1,–,–,·,·,–,–
COc1ccccc1NS(=O)(=O)c1cc(NC(=O)C(C)NC(N)=O)ccc1N1CCCC1 (stereo not drawn),?,–,–,–,13µM,–
